Source: PubChem BioAssay
LDHA block = LDHA (human) enzyme inhibition. purified LDHA, NADH/diaphorase-resazurin fluorescence; stronger effect = lower value. P00338. 0.15% of 480,000 active. activity change, % (values are at about 110 or 230 µM); in the data active = activity change below about -30%; inconclusive = mostly about -25% to -30%;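 note: plate controls were DMSO wells for no effect and wells without enzyme for full effect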
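Resorufin fluorescence (ex540/em590), read at 0 and 20 min after diaphorase/resazurin addition, reports the NADH left after a 5 min room-temperature reaction of 2 nM human LDH5 with 0.06 mM NADH and 0.2 mM pyruvate.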
Nrf2 block = inhibitors of Nrf2 signaling; A549 ARE-Fluc reporter, luciferase luminescence, 18-24 h; Potency, µM (titrated, usually from 46 µM), for inactives: at the top dose activity change, negative = inhibition, usual class: inhibitors; 2.1% of 360,000 active; note: potency is the fitted concentration of half-maximal effect; % is set by controls: 0 for no effect and ±100 for the full control effect; nearly all actives have a fitted effect of over 60% in size
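Nrf2 activity is the BugLite luminescence, read 15 min after reagent at room temperature, following CellTiter-Fluor cytotoxicity readout (30 min, 37C). Compound titrations were applied for 18-24 h to 5000 A549 ARE_Fluc cells/well in 5% FBS OPTI-MEM.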
Nrf2 activator = activates Nrf2 signaling. 0.31% of 410,000 active. Potency, µM (titrated, usually from 46.1 µM), inactives show at the top dose activation, usual class: activators. AREc32 ARE-luciferase reporter (MCF7-derived line), luminescence, 24 h; note: potency is the fitted concentration of half-maximal effect; % of control where 0% means no effect; nearly all actives have a fitted effect of over 65% in size
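Quantitative high-throughput format: AREc32 reporter cells, 1000 per well, received compound by pin transfer and were incubated 24 hr at 37 deg C, 5% CO2, before Steady-Glo luminescence detection.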
A549 tox-1 = A549 cytotoxicity, counter-screen for Nrf2 inhibitors; Potency, µM (titrated, usually from 46 µM), for the others: at the top dose activity change, negative = cytotoxicity, actives largely listed as inhibitors; AID 504648; 0.16% of 390,000 active; A549 ARE-Fluc cells, CellTiter-Fluor viability, 18-24 h; note: potency is the fitted concentration of half-maximal effect; % is set by controls: 0 for no effect and ±100 for the full control effect
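A549 ARE_Fluc cells in 5% FBS OPTI-MEM were exposed to compounds in concentration-response for 18-24 h at 37 deg C. Viability was read by CellTiter-Fluor fluorescence (Ex 405/Em 525) after 30 min, before the luciferase read.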
ERG Ets-DNA blk = ERG Ets/DNA interaction inhibition. P11308. fluorescence polarization, His-ERG Ets domain / labelled DNA. Potency, µM (doses to about 76.9 µM), inactives show at the highest dose FP activity, negative = inhibition, hits mostly inhibitors. 0.028% of 370,000 active. AID 624246; active = well fitted inhibition curve with a large enough effect in the polarisation, with a control signal flat; inconclusive = small, poorly fitted or top-dose-only effect, or effect the other way, or a change in a side signal; inactive = no such curve, though single readings can be large or run the other way; the % refers to the polarisation;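 note: polarization taken with two DNA probes labelled with fluorescein and Texas red; potency is the fitted concentration of half-maximal effect; % of control where 0% means no effect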
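His-tagged ERG Ets domain (1 uM in the protein solution; 300mM KCl, 50mM Tris-HCl, 1mM EDTA, 1mM DTT, pH 7.5) received compound, then a probe mix of 5 nM fluorescein-DNA and 100nM Texas-615-DNA. Fluorescence polarization was read for both dyes.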
12-LOX inh = blocks human arachidonate 12S-lipoxygenase; purified 12hLO, xylenol orange hydroperoxide absorbance; 1.1% of 580,000 active; Potency, µM (highest dose often 108 µM), without a hit: at the highest dose activity change, negative = inhibition, actives largely listed as inhibitors; note: potency is the fitted concentration of half-maximal effect; % is set by controls: 0 for no effect and ±100 for the full control effect
Target sequence (P18054 whole entry, looked up): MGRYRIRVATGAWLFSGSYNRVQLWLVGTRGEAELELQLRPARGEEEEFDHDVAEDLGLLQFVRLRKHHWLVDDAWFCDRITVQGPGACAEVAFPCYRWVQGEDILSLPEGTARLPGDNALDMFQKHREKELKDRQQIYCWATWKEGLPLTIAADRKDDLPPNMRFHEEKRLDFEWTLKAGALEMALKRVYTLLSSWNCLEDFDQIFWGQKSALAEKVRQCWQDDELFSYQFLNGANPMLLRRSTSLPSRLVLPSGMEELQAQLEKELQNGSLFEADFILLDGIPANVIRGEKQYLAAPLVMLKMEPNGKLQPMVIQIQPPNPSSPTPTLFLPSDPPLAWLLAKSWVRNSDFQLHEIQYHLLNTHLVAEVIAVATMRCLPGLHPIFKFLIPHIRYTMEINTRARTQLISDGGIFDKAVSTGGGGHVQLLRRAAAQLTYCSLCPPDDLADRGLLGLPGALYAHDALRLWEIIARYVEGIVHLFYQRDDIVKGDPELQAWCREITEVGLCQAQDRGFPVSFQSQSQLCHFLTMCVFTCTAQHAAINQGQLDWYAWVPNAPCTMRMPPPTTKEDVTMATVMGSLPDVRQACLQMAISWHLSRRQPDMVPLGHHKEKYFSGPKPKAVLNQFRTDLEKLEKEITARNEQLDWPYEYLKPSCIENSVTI
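Hydroperoxide product was detected by ferrous iron/xylenol orange as the 573 to 405 nm absorbance ratio. Arachidonic acid at 40 uM (final) was turned over for 30 min at room temperature by 150 nM human 12hLO, pH 7.0 Hepes buffer, after 15 min compound preincubation.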
FLuc enzyme inh = blocks purified firefly luciferase in Nrf2 counterscreen | shares compounds with Nrf2 block | purified firefly luciferase, luminescence inhibition | Potency, µM (top dose mostly 57.5 µM), inactives show top-dose activity change, negative = inhibition, hits mostly inhibitors | 4% of 1,400 active; note: potency is the fitted concentration of half-maximal effect; % is set by controls: 0 for no effect and ±100 for the full control effect; nearly all actives have a fitted effect of over 65% in size
A549 tox-2 = toxic to A549 ARE-Fluc cells in Nrf2 counterscreen; shares compounds with Nrf2 block; A549 ARE-Fluc cells, cytotoxicity counterscreen; Potency, µM (highest dose often 46.1 µM), without a hit: at the highest dose activity change, negative = cytotoxicity, hits mostly inhibitors; 2% of 1,400 active; AID 720523;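 note: potency is the fitted concentration of half-maximal effect; cells exposed to compounds for 18 to 24 hours; % is set by controls: 0 for no effect and ±100 for the full control effect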
ARE-Fluc inh = confirmation of Nrf2 inhibitors in A549 ARE reporter cells; shares compounds with Nrf2 block; A549 ARE-firefly luciferase reporter, luminescence; Potency, µM (series often up to 46.1 µM), without a hit: at the top dose activity change, negative = inhibition, actives largely listed as inhibitors; 74% of 1,400 active; AID 720524; note: potency is the fitted concentration of half-maximal effect; % is set by controls: 0 for no effect and ±100 for the full control effect; nearly all actives have a fitted effect of over 65% in size
Starred values were filed as active, the others as inactive; ? = inconclusive; · = not tested or not shown; ! = not active in a repeat; [ ] = another dose, or the depositor's remark. Sampled rows, rich in hits. Any-hit rate of the full collection: about 2.7%. Unless noted, calls come from the whole dose curve; as a rule, active = well fitted curve in the direction sought with a large enough effect; inconclusive = small, poorly fitted or top-dose-only effect, or another doubt; inactive = no such curve, though single readings can be large; an effect the other way counts as inactive or inconclusive.

SMILES | LDHA block | Nrf2 block | Nrf2 activator | A549 tox-1 | ERG Ets-DNA blk | 12-LOX inh | FLuc enzyme inh | A549 tox-2 | ARE-Fluc inh
COc1ccc(S(=O)(=O)N2CCN(CCOc3ccc(Br)cc3)CC2)cc1OC | -8 | 5.8µM* | 4% | -16% | 2% | 50% | -11% | ? | 7.3µM*
Cc1ccc(Nc2nc(CN3CCN(S(=O)(=O)c4ccc(C)cc4)CC3)cs2)cc1 | 10 | · | · | · | · | ? | · | · | ·
CC(=NNc1ccc2ccccc2n1)c1ccccc1O | -1 | ? | ? | 1% | 3% | ? | 0.038µM* | -6% | ?
N#Cc1ccc(CN2CCC3(CC2)COc2ccccc2C(=O)N3)cc1 | · | · | · | · | · | 25% | · | · | ·
Cc1ncnc2nc[nH]c12 | · | · | · | · | · | ? | -2% | -28% | 5.8µM*
CCOc1ccccc1OCCCC(=O)Oc1ccc(-c2ccc(C#N)cc2)cc1 | 4 | · | · | · | · | -23% | · | · | ·
CC(C)CNc1nc(N)c([N+](=O)[O-])c(N2CCCCCC2)n1 | 2 | 9.2µM* | 3% | -2% | 10% | ? | -2% | 1% | 8.2µM*
CC(=O)N(C)C1=C(N2CCOCC2)C(=O)c2ccccc2C1=O | 67 | 0.46µM* | -2% | 8.2µM* | -19% | · | -20% | 16µM* | 5.8µM*
Cc1ccccc1OCc1nn2c(CN3CCOCC3)nnc2s1 | -1 | · | · | · | · | 4% | · | · | ·
COCCNC(=O)c1sc(NCc2ccco2)nc1C | 1 | · | · | · | · | 31% | · | · | ·
O=c1c2c(n(Cc3ccccc3)n1-c1ccccc1)CN(Cc1cccnc1)CC2 | · | · | · | · | · | -17%[176 µM] | · | · | ·
CNc1ccc(C=C2c3ccccc3-c3ccccc32)cc1 | -3 | · | · | · | · | · | ? | -25% | 3.7µM*
CN(C)CCN1C(=O)c2cccc3cc([N+](=O)[O-])cc(c23)C1=O | 32 | 1.6µM* | -2% | 8.2µM* | ? | ? | 1% | ? | 2.6µM*
C[C@]12C=CC(=O)C=C1CC[C@@H]1C2C(O)C[C@@]2(C)C1CC[C@]2(O)C(=O)COC(=O)CCC(=O)NC(CC(=O)O)C(=O)O (some centres not stated) | -2 | 0.1µM* | 3% | 0% | -2% | -2% | 4% | -11% | 0.26µM*
C=CCn1cc(/C=C/c2cc[n+](C)cc2)c2ccccc21 | -1 | 2.3µM* | 8% | ? | 3% | ? | 1% | -29% | 1.8µM*
CSCCC(NC(=O)CCC(=O)OCC(=O)[C@@]1(O)CCC2[C@@H]3CCC4=CC(=O)C=C[C@]4(C)C3[C@@H](O)C[C@@]21C)C(=O)O (some centres not stated) | -5 | 0.21µM* | -1% | 1% | 18% | -5% | -1% | -6% | 0.058µM*
O=C(CNC(=O)c1ccc(F)cc1)OCc1ncc(-c2ccccc2)o1 | 1 | · | · | · | · | -1% | · | · | ·
C[C@H](CO)N1C[C@H](C)[C@@H](CN(C)Cc2ccc(C(=O)O)cc2)Oc2c(NC(=O)C3CC3)cccc2C1=O | -4 | 5% | -1% | -7% | 6% | 31% | · | · | ·
Cc1ccc2c(c1)S/C(=C/c1ccc[n+](C)c1)N2CCO | -16 | 2.6µM* | 4% | -16% | 1% | 0% | 0% | -17% | 6.5µM*
CCNc1c(NS(=O)(=O)c2ccc(F)c(C)c2)c(=O)oc2ccccc12 | -9 | · | · | · | · | 3% | · | · | ·
COC(=O)c1ccc([C@H]2[C@@H](C(=O)O)c3ccccc3C(=O)N2Cc2ccc(F)cc2)cc1 | 1 | · | · | · | · | ? | · | · | ·
CC(=O)NCC(=O)N1Cc2ccccc2CC2(CCCN(CC3CCNC3)C2)C1 (configuration not stated) | · | · | · | · | · | 4%[6.33 µM] | · | · | ·
CCN(CC)S(=O)(=O)c1ccc(/C=C/C(=O)Nc2ccc(Br)cc2F)cc1 | -7 | 9.2µM* | 4% | -3% | 1% | -8% | -9% | -2% | 4.6µM*
NC(=O)c1c(NC(=S)Nc2ccc(F)cc2)sc2c1CCCC2 | 0 | 1% | 0% | -5% | -5% | ? | · | · | ·
C[C@@H]1C[C@H]2[C@@H]3CCC4=CC(=O)C=C[C@]4(C)[C@@]3(F)[C@@H](O)C[C@]2(C)[C@@]1(O)C(=O)CO | -5 | 0.0046µM* | -1% | -9% | 8% | 5% | 1% | -4% | 0.0052µM*
SMILES | LDHA block | Nrf2 block | Nrf2 activator | A549 tox-1 | ERG Ets-DNA blk | 12-LOX inh | FLuc enzyme inh | A549 tox-2 | ARE-Fluc inh
CC12CCC(=O)C=C1C(F)CC1C2C(O)CC2(C)C1CCC2(O)C(=O)CO (configuration not stated) | 0 | 0.058µM* | 2% | 4% | -14% | -8% | 0% | -5% | 0.058µM*
COc1ccc(C(=O)NC(c2ccccc2Cl)c2cc(Cl)c3cccnc3c2O)cc1 (configuration not stated) | 4 | 4.1µM* | -1% | ? | 4% | -19% | -1% | -27% | 4.6µM*
NC(=O)c1ccc(NC(=O)C#Cc2ccccc2)cc1 | -12 | 4.6µM* | ? | -18% | 1% | -12% | ? | ? | 5.8µM*
c1ccc(CNc2ncnc3ccccc23)cc1 | 7 | 4.6µM* | -1% | -3% | -4% | -11% | 0% | -12% | 6.5µM*
O=C1NCc2ccccc2CC12CCCN2Cc1cnc2ccccc2c1 (configuration not stated) | · | · | · | · | · | 12%[6.33 µM] | · | · | ·
CC1CCC(NC(=O)c2cncc(Br)c2)CC1 (configuration not stated) | 11 | · | · | · | · | 11% | · | · | ·
Cn1c(-c2ccc(S(=O)(=O)N3CCCC3)cc2)csc1=Nc1ccc(Cl)c(Cl)c1 | 0 | 3.3µM* | -1% | -5% | -3% | ? | ? | -13% | 6.5µM*
COc1cccc(C(=O)NC2CC(=O)N(c3ccc(Cl)cc3)C2)c1OC (configuration not stated) | -4 | · | · | · | · | 35% | · | · | ·
Cc1ccc2c(c1)N(S(=O)(=O)c1cc(-c3onc(C)c3C)ccc1C)CCO2 | -3 | 8.2µM* | 0% | 1% | 8% | 0% | 1% | 2% | ?
